# From PubChem BioAssay
# Most compounds without a hit are left out; they make up all but 2.3% or so of the library.
# CHO-K1 Ca PAM – nonselective activator or artifact in parental CHO-K1 calcium assay. activation, % at 3 µM. ATP EC20, Fluo-8 calcium fluorescence; 0% at ATP EC20, 100% at ATP max. AID 602247. actives 0.02% (n = 360,000);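 active = activation above the run cutoff, the mean activation of all test compounds plus 3 SD, cut at about 40% in these data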;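 also: peak over basal fluorescence ratio in a 140 s read after ATP addition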
# CHO-K1 Ca antag – M1 antagonist counterscreen hit in parental CHO-K1 cells; actives 0.6% (n = 360,000); ATP-induced calcium, Fluo-8 fluorescence; AID 602250; inhibition, % at 3 µM;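 active = inhibition above a per-plate cutoff, the plate's mean sample inhibition plus 3 SD, cut at about 24% in these data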
# CHO-K1 Ca ag – counter-screen for M1 agonists: effect in parental CHO-K1 cells | Fluo-8 calcium fluorescence; scaled to maximal ATP response, vehicle zero | activation, % at 3 µM | actives 0.48% (n = 360,000) | AID 602248; in the data active = activation above about 15%;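 also: untransfected CHO-K1 host cells lacking M1 receptor as counterscreen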
# CHRM1 PAM – positive allosteric modulators of human M1 muscarinic receptor | P11229 | actives 0.088% (n = 360,000) | activation, % at 3 µM | CHO-K1 hM1, Fluo-8 calcium fluorescence, ACh EC20; 0% = ACh EC20, 100% = maximal ACh; in the data active = activation above about 19%, passing the limit was not always enough
# Target sequence (P11229 whole entry, looked up): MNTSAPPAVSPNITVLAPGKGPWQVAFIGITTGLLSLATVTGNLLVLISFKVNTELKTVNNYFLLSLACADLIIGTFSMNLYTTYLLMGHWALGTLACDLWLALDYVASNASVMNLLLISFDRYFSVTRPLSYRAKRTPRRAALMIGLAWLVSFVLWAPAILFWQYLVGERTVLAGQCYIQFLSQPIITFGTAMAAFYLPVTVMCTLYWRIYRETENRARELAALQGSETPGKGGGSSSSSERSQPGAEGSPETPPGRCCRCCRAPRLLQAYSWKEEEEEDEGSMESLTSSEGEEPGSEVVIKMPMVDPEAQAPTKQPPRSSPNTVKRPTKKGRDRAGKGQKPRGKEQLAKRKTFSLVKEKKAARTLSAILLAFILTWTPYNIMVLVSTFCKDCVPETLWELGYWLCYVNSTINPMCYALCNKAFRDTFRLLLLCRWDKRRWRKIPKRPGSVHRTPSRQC
# M1 ag – activates human CHRM1 receptor | AID 588814 | activation, % at 3 µM | CHO-K1 hM1, Fluo-8 calcium fluorescence, agonist mode; 0% DMSO, 100% acetylcholine EC100 | P11229 | actives 0.33% (n = 360,000);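 active = activation above the run's mean compound activation plus 3 SD, cut at about 16% in these data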;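 also: peak over basal fluorescence ratio within a 140 s kinetic read after compound addition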
# M1 antag – antagonists of human M1 muscarinic receptor | CHO-K1 hM1, Fluo-8 calcium fluorescence, ACh EC80 antagonist | P11229 | actives 1.3% (n = 360,000) | inhibition, % at 3 µM;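 active = percent inhibition above its own plate's cutoff, namely the mean of that plate's compound wells plus 3 SD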;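 also: peak over basal fluorescence ratio during 140 s after agonist addition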
# Numbers stand for hits; 0 = inactive.
SMILES,CHO-K1 Ca PAM,CHO-K1 Ca antag,CHO-K1 Ca ag,CHRM1 PAM,M1 ag,M1 antag
Cn1c(SCC(=O)Nc2ccc(NC(=O)c3cccc(F)c3)cc2)nnc1-c1ccncc1,0,0,0,0,0,0
CC(OC(=O)CCN=C1NS(=O)(=O)c2ccccc21)C(=O)Nc1ccc(F)cc1 (stereo not given),0,0,0,0,0,0
CCN(CC)CCNC(=O)c1ccc(NC(=O)c2cccc(S(=O)(=O)Nc3ccc(C)cc3)c2)cc1,0,0,0,0,0,97.7
COc1ccc(NS(=O)(=O)c2ccc(NC(=S)NC(=O)C(C)C)cc2)cc1,0,0,0,0,19,0
CCOc1ccccc1CN1CCNC(=O)C1CC(=O)NCc1ccccn1 (stereo not given),0,0,0,0,0,0
CC(=O)Nc1ccc(S(=O)(=O)N(C)CC(=O)OC(C)C(=O)N(C)Cc2ccccc2)cc1 (stereo not given),0,0,0,0,0,0
COc1ccc(CN(C)C(=O)c2cc(S(=O)(=O)N3CCCCCC3)ccc2OC)cc1OC,0,0,0,0,0,0
Cc1ccc(C(=O)NCC(=O)N(C)CC(=O)Nc2ccccc2Br)s1,0,0,0,0,0,0
O=c1c(Cl)c(Cl)cnn1Cc1nnc(-c2ccccc2Br)o1,0,95,71,0,86,94
OC(C#Cc1ccccc1)(c1ccccc1)c1ccccc1,0,0,0,0,0,0
CC(CCc1ccccc1)NC(=O)CN1CCN(Cc2ccc(Cl)cc2)C1=O (stereo not given),0,28,0,0,0,0
OC(CN1CCN(C(c2ccccc2)c2ccccc2)CC1)c1ccc(Br)cc1 (stereo not given),0,0,0,0,0,38
COc1ccc(NC(=O)C(C)Oc2ccc(/C(C)=N\O)cc2)cc1 (stereo not given),0,0,0,0,17,0
Cc1cscc1-c1cc2nc(NCCCN(C)C)n(C)c(=O)c2s1,0,0,0,0,0,0
Cc1ccc(NS(=O)(=O)c2ccc(C(=O)N3CCCC(C(F)(F)F)C3)cc2)cc1 (stereo not given),0,0,39,0,45,0
CCc1nc2ccc(C(=O)N3CCCC(C(N)=O)C3)cn2c1N(C)Cc1ccc(OC)cc1 (stereo not given),0,0,0,0,0,38.9
Nc1nonc1-n1nnc(C(=O)N/N=C/c2cccnc2)c1CSc1ccccc1,0,0,0,0,0,0
COc1ccc(NC(=O)CN2CCN(C3c4ccccc4-c4ccccc43)CC2)cc1,52.8,0,0,0,0,0
Cc1csc(=O)n1CC(=O)OCC(=O)NCc1ccc(Cl)cc1Cl,0,0,0,0,0,0
COc1ccc(NC(=O)c2coc(C)c2)cc1,0,0,0,0,0,0
O=C(CCCCN1CCCCC1)c1ccc2c(c1)Cc1ccccc1-2,0,0,0,0,0,0
COc1cc(C)ccc1OCc1cc(C(=O)N(Cc2c(C)nn(C)c2C)C2CC2)no1,0,0,18,0,0,0
Cc1ccc(/C=C2\SC(=S)N(CCC(=O)N3CCCCC3)C2=O)cc1,0,0,0,0,0,0
C[N+](C)(C)CC/C=C1/c2ccccc2CSc2ccccc21,0,0,0,0,0,96
O=C(O)c1cccc2c1/C(=N/O)c1ccccc1-2,0,0,0,29,0,0
SMILES,CHO-K1 Ca PAM,CHO-K1 Ca antag,CHO-K1 Ca ag,CHRM1 PAM,M1 ag,M1 antag
CC(=O)NCCNc1nc(NCC2CC2)nc2cc(-c3ccccc3)sc12,0,0,0,0,0,0
CCCc1nc(NCc2ccncc2)c2nnn(Cc3ccccc3F)c2n1,0,0,0,0,0,0
Oc1ccc(Br)cc1C=Nc1ccc2c3c(cccc13)CC2,0,32,22,0,0,0
CCCC(C)C(=O)Nc1ncc(S(=O)(=O)c2ccc([N+](=O)[O-])cc2)s1 (stereo not given),0,0,35.5,0,40.4,0
O=C1COc2ccc(C(=O)CSc3nnc(NCc4ccccc4)s3)cc2N1,0,0,17,0,0,0
CCN(CC)CCCn1c2c(c(SCC(=O)Nc3cccc(C(C)=O)c3)nc1=O)CCC2,0,0,0,0,0,0
COc1ccc(NC2=NCCC(=O)N2Cc2cccs2)cc1,0,29.6,0,0,0,0
NC(COCc1ccccc1)c1csc(Nc2ccc(S(N)(=O)=O)cc2)n1 (stereo not given),0,0,0,0,0,0
Cc1cccc[n+]1CC(=O)Nc1ccc([N+](=O)[O-])cc1Cl,0,0,0,0,0,35.7
